Hit rate of the full screen: of about 53,000 compounds, about 900 (1.7%) showed an effect of 50% or more. The sample as a whole holds a higher share of strong results than the screen did.
These compounds were tested on Mycobacterium tuberculosis (assay: Cornell - Phenotypic assay to identify agents that inhibit growth of Mycobacterium tuberculosis). Conditions: 10 mM as filed; unlikely as a test dose.
Assay type: functional
Parameters: scale not given: direction of the effect not stated beside the values

Structure (SMILES)	Percent Effect [%]
Cc1cc2nc(C(C)C)cc(N3CCN(c4ccc(O)cc4)CC3)n2n1	103.7
CNS(=O)(=O)CC(=O)N1CCCc2cc(Br)ccc21	-18.99
C=Cn1ncc(CN2CCC(c3ncc(Cl)cc3S(C)(=O)=O)CC2)c1C	0.06604
Cc1nnc(Nc2cccc(C3CCCN(Cc4ncc[nH]4)C3)n2)s1 (stereo unspecified)	-14.35
Cc1nnsc1C(=O)N1CCC(c2nc3ccccc3[nH]2)CC1	0.6445
Cc1cn2nc(Sc3nnnn3C)sc2n1	-10.32
O=C(Nc1ccccn1)C1CCN(C(=O)COc2ccccc2F)C1 (stereo unspecified)	-42.88
CCn1cc2c(n1)CN(Cc1ccc(F)cc1)CC2COCC1CC1.O=C(O)C(F)(F)F (stereo unspecified)	11.94
c1cc(-c2ccc3c(c2)C2(CC3)CCN(c3nncs3)CC2)ccn1	26.32
CCN1CCN(Cc2c(C3CCCC3)[nH]c3ncccc23)CC1	74.68
COCC(=O)N(Cc1ccc2cc[nH]c2c1)C1CC1	57.03
Cn1cccc1C(O)CNC(=O)COc1ccc(Cl)cc1Cl (stereo unspecified)	63.83
Cc1cc2c(=O)n(CCOCCO)cnc2s1	14.22
Cc1noc(C)c1CNC(=O)Nc1ccc(N2CCOC(C)C2)cc1 (stereo unspecified)	103.9
Cc1nccn1-c1ccc(=O)n(CCNC(=O)Cc2ccccc2)n1	4.846
Cc1cccc(CN2CCCCC23CCNC3)n1.O=C(O)C(F)(F)F.O=C(O)C(F)(F)F (stereo unspecified)	9.569
CN(CCS(=O)(=O)c1cc(Cl)ccc1Cl)CC(=O)Nc1cccc(F)c1	108.9
CC(C)CCNc1nc(C(=O)NC2CC2)cs1	44.5
CC(C)c1nc(S(=O)(=O)Nc2ccnn2C2CCCC2)c[nH]1	106.1
Cc1nn(C)c(N(C)C)c1CNCC(O)COc1ccccc1.Cl (stereo unspecified)	25.02
O=C(O)C(F)(F)F.O=C1COC2(COCCN(Cc3ccsc3)C2)CN1c1ccoc1 (stereo unspecified)	-47.88
COCCCN(Cc1ccncc1)c1ncc(C#N)cc1Cl	15.37
COc1cccc(OC2CN(C(=O)c3sccc3C)C2)c1	55.64
CNCCCNc1nc(C2CCCC2)nc2c1cnn2C	15.27
CSc1nc(O)c(Cc2ccccc2)c(=O)n1-c1ccccc1	18.81
CCc1cc(N(C)Cc2ccncn2)n2nc(C)c(C)c2n1	59.71

Structure (SMILES)	Percent Effect [%]
CC(C)[C@H](NC(=O)N1CCN(c2ccc(Cl)cc2)CC1)C(=O)NC1CC1	4.583
COc1ccc(C2CCCN2C(=O)Nc2ccc(OC)nc2)cc1 (stereo unspecified)	1.248
Cc1nn(C2CCS(=O)(=O)C2)c(O)c1CCc1ccccc1 (stereo unspecified)	6.158
CCN1CCN(c2ccc(NC(=O)CC(C)C)c(C)c2)CC1	-22.64
Cc1nnc(CN2CCCC2c2ccsc2)o1 (stereo unspecified)	14.43
Cc1nc(N2CCCC2)nc(C)c1NS(C)(=O)=O	7.192
CN1CCOC(C)(C(=O)Nc2nccs2)C1 (stereo unspecified)	-67.22
CCCc1nc(NCCc2ccccc2)c2c(n1)c(C)nn2CC	98.38
CC(C)COCCC(=O)Nc1ccc2oc(=O)n(CCN(C)C)c2c1	-58.21
N#Cc1nc(COc2ccc3c(c2)OCO3)oc1NC1CC1	0.1825
COc1cccc(CN2CCN(c3noc(C(C)C)n3)CC2)c1F	42.13
O=C(N1CCCC(n2cncn2)C1)C1(c2cccc(F)c2)CCCC1 (stereo unspecified)	-7.361
O=C(Nc1cccc(CN2CCC(CO)CC2)c1)c1cc(Cl)c[nH]1	-16.48
COc1ccccc1C1Cn2c(C)cnc2CN1Cc1ccc(C)nc1 (stereo unspecified)	-10.88
Cc1cnc(CN2CCC(N(C)Cc3nnc(C4CC4)n3C)C2)cn1 (stereo unspecified)	8.133
Cc1ccc(CN2CCC3(CC2)C(=O)Nc2ccccc23)s1.O=C(O)C(F)(F)F	18.05
CCCn1nnnc1COc1ccc(C(=O)OC)cc1OC	7.789
COc1ccccc1C(O)CNCc1c(C(C)C)nn(C)c1N(C)C (stereo unspecified)	50.62
CS(=O)(=O)N1CCCC(c2cccc(-c3ccccc3F)n2)C1 (stereo unspecified)	29.33
CCOCC1CN(C(=O)c2ccnnc2)Cc2cnn(CC)c21.O=C(O)C(F)(F)F (stereo unspecified)	10.27
CC(C)N1CCC(Cc2cncc(-c3cccc(C(=O)O)c3)n2)CC1	-33.1
CC(C)Cc1cc(NC(=O)c2n[nH]c3ccccc23)n(C)n1	15.6
Cn1ccc(C2CCCCCN2C(=O)c2cccnc2)n1 (stereo unspecified)	-55.79
Cc1cc(CN2C[C@@H]3COC[C@@H](C(=O)N4CCCCO4)[C@@H]3C2)oc1C.O=C(O)C(F)(F)F	19.33
O=S(=O)(Nc1cnc(N2CCCC2)nc1)c1ccc(F)cc1F	-10.3
